# Experimental data as given in article PMC11062922 (Nature Chemical Biology, 2023).
# Like-named read-outs stand apart in the source and are kept apart here.
# Assays:
# PRKD3 = settings: read-out: apparent Kd, n = 1
# Q6ZSR9 = Q6ZSR9 (human, UniProt Q6ZSR9); settings: read-out: apparent Kd, n = 1
# Chain of Q6ZSR9 (Q6ZSR9 whole entry, looked up): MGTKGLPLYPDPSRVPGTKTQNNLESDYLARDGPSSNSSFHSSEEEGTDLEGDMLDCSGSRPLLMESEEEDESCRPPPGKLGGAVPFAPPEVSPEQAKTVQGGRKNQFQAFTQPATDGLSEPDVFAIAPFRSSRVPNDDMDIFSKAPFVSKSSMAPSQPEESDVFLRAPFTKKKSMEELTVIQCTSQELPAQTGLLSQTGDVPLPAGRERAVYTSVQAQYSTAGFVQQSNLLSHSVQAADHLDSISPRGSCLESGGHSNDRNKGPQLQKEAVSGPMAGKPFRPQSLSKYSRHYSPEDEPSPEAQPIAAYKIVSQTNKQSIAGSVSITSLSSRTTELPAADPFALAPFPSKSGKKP
substance,measurement,setting,value
Lestaurtinib,potency estimated from few doses,"PRKD3; compound concentrations:100 nM and 1000 nM (sheet 'Lestaurtinib' of Supplementary Table 1),run:Lestaurtinib_02766_R2,Plate:MR027",0.0746 µM
same,potency estimated from few doses,"PRKD3; compound concentrations:100 nM and 1000 nM (sheet 'Lestaurtinib' of Supplementary Table 1),run:Lestaurtinib_02768_R3,Plate:MR028",0.0591 µM
same,potency estimated from few doses,"PRKD3; compound concentrations:100 nM and 1000 nM (sheet 'Lestaurtinib' of Supplementary Table 1),run:Lestaurtinib_02795_R2,Plate:MR022",0.0798 µM
same,potency estimated from few doses,"PRKD3; compound concentrations:100 nM and 1000 nM (sheet 'Lestaurtinib' of Supplementary Table 1),run:Lestaurtinib_02802_R1,Plate:MR029",0.0831 µM
same,potency estimated from few doses,"PRKD3; compound concentrations:100 nM and 1000 nM (sheet 'Lestaurtinib' of Supplementary Table 1),run:Lestaurtinib_02802_R3,Plate:MR029",0.0827 µM
same,potency estimated from few doses,"PRKD3; compound concentrations:100 nM and 1000 nM (sheet 'Lestaurtinib' of Supplementary Table 1),run:Lestaurtinib_02896_R1,Plate:MR030",0.0618 µM
same,potency estimated from few doses,"PRKD3; compound concentrations:100 nM and 1000 nM (sheet 'Lestaurtinib' of Supplementary Table 1),run:Lestaurtinib_02896_R2,Plate:MR030",0.0806 µM
same,potency estimated from few doses,"PRKD3; compound concentrations:100 nM and 1000 nM (sheet 'Lestaurtinib' of Supplementary Table 1),run:Lestaurtinib_02896_R3,Plate:MR030",0.0922 µM
same,potency estimated from few doses,"PRKD3; compound concentrations:100 nM and 1000 nM (sheet 'Lestaurtinib' of Supplementary Table 1),run:Lestaurtinib_03172_R3,Plate:MR031",0.0901 µM
same,potency estimated from few doses,"PRKD3; compound concentrations:100 nM and 1000 nM (sheet 'Lestaurtinib' of Supplementary Table 1),run:Lestaurtinib_03252_R1,Plate:MR032",0.0434 µM
same,potency estimated from few doses,"PRKD3; compound concentrations:100 nM and 1000 nM (sheet 'Lestaurtinib' of Supplementary Table 1),run:Lestaurtinib_03252_R2,Plate:MR032",0.0306 µM
same,potency estimated from few doses,"PRKD3; compound concentrations:100 nM and 1000 nM (sheet 'Lestaurtinib' of Supplementary Table 1),run:Lestaurtinib_03260_R2,Plate:MR033",0.0967 µM
same,potency estimated from few doses,"PRKD3; compound concentrations:100 nM and 1000 nM (sheet 'Lestaurtinib' of Supplementary Table 1),run:Lestaurtinib_03260_R3,Plate:MR033",0.0912 µM
same,potency estimated from few doses,"Q6ZSR9; compound concentrations:100 nM and 1000 nM (sheet 'Lestaurtinib' of Supplementary Table 1),run:Lestaurtinib_02339_R1,Plate:MR001",0.0789 µM
same,potency estimated from few doses,"Q6ZSR9; compound concentrations:100 nM and 1000 nM (sheet 'Lestaurtinib' of Supplementary Table 1),run:Lestaurtinib_02339_R3,Plate:MR001",0.0488 µM
same,potency estimated from few doses,"Q6ZSR9; compound concentrations:100 nM and 1000 nM (sheet 'Lestaurtinib' of Supplementary Table 1),run:Lestaurtinib_02364_R1,Plate:MR002",0.0685 µM
same,potency estimated from few doses,"Q6ZSR9; compound concentrations:100 nM and 1000 nM (sheet 'Lestaurtinib' of Supplementary Table 1),run:Lestaurtinib_02364_R2,Plate:MR002",0.0681 µM
same,potency estimated from few doses,"Q6ZSR9; compound concentrations:100 nM and 1000 nM (sheet 'Lestaurtinib' of Supplementary Table 1),run:Lestaurtinib_02364_R3,Plate:MR002",0.0786 µM
same,potency estimated from few doses,"Q6ZSR9; compound concentrations:100 nM and 1000 nM (sheet 'Lestaurtinib' of Supplementary Table 1),run:Lestaurtinib_02367_R1,Plate:MR003",0.0627 µM
same,potency estimated from few doses,"Q6ZSR9; compound concentrations:100 nM and 1000 nM (sheet 'Lestaurtinib' of Supplementary Table 1),run:Lestaurtinib_02367_R2,Plate:MR003",0.0667 µM
same,potency estimated from few doses,"Q6ZSR9; compound concentrations:100 nM and 1000 nM (sheet 'Lestaurtinib' of Supplementary Table 1),run:Lestaurtinib_02367_R3,Plate:MR003",0.0788 µM
same,potency estimated from few doses,"Q6ZSR9; compound concentrations:100 nM and 1000 nM (sheet 'Lestaurtinib' of Supplementary Table 1),run:Lestaurtinib_02381_R1,Plate:MR004",0.0694 µM
same,potency estimated from few doses,"Q6ZSR9; compound concentrations:100 nM and 1000 nM (sheet 'Lestaurtinib' of Supplementary Table 1),run:Lestaurtinib_02381_R2,Plate:MR004",0.0646 µM
same,potency estimated from few doses,"Q6ZSR9; compound concentrations:100 nM and 1000 nM (sheet 'Lestaurtinib' of Supplementary Table 1),run:Lestaurtinib_02407_R1,Plate:MR005",0.0623 µM
same,potency estimated from few doses,"Q6ZSR9; compound concentrations:100 nM and 1000 nM (sheet 'Lestaurtinib' of Supplementary Table 1),run:Lestaurtinib_02407_R2,Plate:MR005",0.0719 µM
same,potency estimated from few doses,"Q6ZSR9; compound concentrations:100 nM and 1000 nM (sheet 'Lestaurtinib' of Supplementary Table 1),run:Lestaurtinib_02407_R3,Plate:MR005",0.0685 µM
same,potency estimated from few doses,"Q6ZSR9; compound concentrations:100 nM and 1000 nM (sheet 'Lestaurtinib' of Supplementary Table 1),run:Lestaurtinib_02422_R1,Plate:MR006",0.0724 µM
same,potency estimated from few doses,"Q6ZSR9; compound concentrations:100 nM and 1000 nM (sheet 'Lestaurtinib' of Supplementary Table 1),run:Lestaurtinib_02422_R2,Plate:MR006",0.0206 µM
same,potency estimated from few doses,"Q6ZSR9; compound concentrations:100 nM and 1000 nM (sheet 'Lestaurtinib' of Supplementary Table 1),run:Lestaurtinib_02437_R2,Plate:MR007",0.0556 µM
same,potency estimated from few doses,"Q6ZSR9; compound concentrations:100 nM and 1000 nM (sheet 'Lestaurtinib' of Supplementary Table 1),run:Lestaurtinib_02437_R3,Plate:MR007",0.00966 µM
same,potency estimated from few doses,"Q6ZSR9; compound concentrations:100 nM and 1000 nM (sheet 'Lestaurtinib' of Supplementary Table 1),run:Lestaurtinib_02438_R3,Plate:MR008",0.0748 µM
same,potency estimated from few doses,"Q6ZSR9; compound concentrations:100 nM and 1000 nM (sheet 'Lestaurtinib' of Supplementary Table 1),run:Lestaurtinib_02443_R1,Plate:MR009",0.0516 µM
same,potency estimated from few doses,"Q6ZSR9; compound concentrations:100 nM and 1000 nM (sheet 'Lestaurtinib' of Supplementary Table 1),run:Lestaurtinib_02443_R2,Plate:MR009",0.0627 µM
same,potency estimated from few doses,"Q6ZSR9; compound concentrations:100 nM and 1000 nM (sheet 'Lestaurtinib' of Supplementary Table 1),run:Lestaurtinib_02443_R3,Plate:MR009",0.0778 µM
same,potency estimated from few doses,"Q6ZSR9; compound concentrations:100 nM and 1000 nM (sheet 'Lestaurtinib' of Supplementary Table 1),run:Lestaurtinib_02473_R1,Plate:MR010",0.0784 µM
same,potency estimated from few doses,"Q6ZSR9; compound concentrations:100 nM and 1000 nM (sheet 'Lestaurtinib' of Supplementary Table 1),run:Lestaurtinib_02473_R2,Plate:MR010",0.061 µM
same,potency estimated from few doses,"Q6ZSR9; compound concentrations:100 nM and 1000 nM (sheet 'Lestaurtinib' of Supplementary Table 1),run:Lestaurtinib_02473_R3,Plate:MR010",0.0357 µM
same,potency estimated from few doses,"Q6ZSR9; compound concentrations:100 nM and 1000 nM (sheet 'Lestaurtinib' of Supplementary Table 1),run:Lestaurtinib_02482_R2,Plate:MR011",0.0766 µM
same,potency estimated from few doses,"Q6ZSR9; compound concentrations:100 nM and 1000 nM (sheet 'Lestaurtinib' of Supplementary Table 1),run:Lestaurtinib_02482_R3,Plate:MR011",0.0656 µM
same,potency estimated from few doses,"Q6ZSR9; compound concentrations:100 nM and 1000 nM (sheet 'Lestaurtinib' of Supplementary Table 1),run:Lestaurtinib_02487_R1,Plate:MR012",0.0717 µM
same,potency estimated from few doses,"Q6ZSR9; compound concentrations:100 nM and 1000 nM (sheet 'Lestaurtinib' of Supplementary Table 1),run:Lestaurtinib_02487_R2,Plate:MR012",0.0666 µM
same,potency estimated from few doses,"Q6ZSR9; compound concentrations:100 nM and 1000 nM (sheet 'Lestaurtinib' of Supplementary Table 1),run:Lestaurtinib_02487_R3,Plate:MR012",0.0812 µM
